PubChem BioAssay AID425 (Sanford-Burnham Center for Chemical Genomics, 2006)
“And” between values parts separate entries of the source, which are not always exact repeats. Identical values can stand only once. Screen size: about 110,000 compounds; about 190 (0.17%) were called active. Cut-off read from the data, not from the text of the source: active = inhibition above about 50%; inactive = the rest. What follows is part of a selection rich in actives, with near analogues and random picks from the rest. Potency and affinity values are given separately. Some compounds were tested as several samples or in several runs, with calls that do not always agree.

What follows are molecules tested against Dual specificity protein phosphatase 6 (Rattus norvegicus) (UniProt Q64346) (assay: inhibition of rat DUSP6 enzyme activity – biochemical, in vitro, primary screen (AID 425;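 note: plate controls were vehicle for no effect and reference inhibitor for full effect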)). Settings: recombinant MKP-3 phosphatase activity, fluorescence; at 20 µM; stronger effect = higher value.
Chain of Dual specificity protein phosphatase 6 (Rattus norvegicus) (Q64346 whole entry, looked up): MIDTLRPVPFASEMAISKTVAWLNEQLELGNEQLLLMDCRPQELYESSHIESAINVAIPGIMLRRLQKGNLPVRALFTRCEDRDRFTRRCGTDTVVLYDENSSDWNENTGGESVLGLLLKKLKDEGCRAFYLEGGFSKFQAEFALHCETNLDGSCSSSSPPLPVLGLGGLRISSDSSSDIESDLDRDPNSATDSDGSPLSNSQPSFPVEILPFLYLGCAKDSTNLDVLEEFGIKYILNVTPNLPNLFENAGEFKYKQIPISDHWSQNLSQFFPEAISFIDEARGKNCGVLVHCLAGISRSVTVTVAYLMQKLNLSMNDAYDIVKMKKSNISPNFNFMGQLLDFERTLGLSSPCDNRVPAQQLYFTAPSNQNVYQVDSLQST

Compound	inhibition
COC(=O)c1ccc(-n2c(C)cc(/C=N/n3cnnc3)c2C)cc1	-6.7% (inactive)
CCOC(=O)C1=C(C)N=c2s/c(=C\c3ccc(OCC(=O)O)cc3)c(=O)n2C1c1ccccc1 (stereo not given)	2.5% (inactive)
COc1ccc(NC(=O)CN(c2ccc(C)cc2)S(=O)(=O)c2ccc(SC)cc2)cc1OC	0.5% (inactive)
COc1ccc2c(c1)C1C=CCC1C(C(=O)O)N2 (stereo not given)	23.5% (inactive)
O=C1c2cccnc2-c2ncccc21	6.6% (inactive)
CCCCCCCC(=O)N/N=C/c1c[nH]c2ccccc12	4.3% (inactive)
CCCc1nc(SCC(=O)c2ccc(OC)cc2)c2c(=O)n(C)c(=O)n(C)c2n1	-2.4% (inactive)
CCc1ccc(OCC(=O)NCCN(C)C)c(Br)c1	-12% (inactive)
O=[N+]([O-])c1ccc(S(=O)(=O)NCCOc2ccccc2Cl)cc1	-1.1% (inactive)
O=C(Nc1ccc(-c2nc3ccccc3[nH]2)cc1)c1cc2ccccc2o1	53.5% (active)
CCCC(C)NS(=O)(=O)c1ccc(C)cc1 (stereo not given)	-0.1% (inactive)
Cc1c(Cl)ccc2c1NC(C(=O)O)C1CC=CC21 (stereo not given)	107% (active)
CCC1=NN2C(=N)/C(=C/c3ccc(OCCOc4cccc(OC)c4)cc3)C(=O)N=C2S1	-1.7% (inactive)
Cc1cc(NC(=O)c2nn3c(c2Cl)NC(c2ccc(Br)cc2)CC3C(F)(F)F)no1 (stereo not given)	-0.7% (inactive)
O=C1c2ccccc2-c2onc3ccc(Oc4ccc(Cl)cc4)c1c23	92.2% (active)
O=S(=O)(Nc1ncnc2c1oc1ccccc12)c1ccc(Cl)s1	-12.5% (inactive)
CC(C)(C)c1cnnn1-c1ccc(NC(=O)c2ccc3c(c2)OCO3)cc1	-6.9% (inactive)
CSc1nsc(SC)c1NC(=O)OCc1ccccc1	-3.9% (inactive) and 1.7% (inactive)
CC(Oc1ccc(Cl)cc1Cl)C(=O)N1CCN(Cc2ccccc2)CC1 (stereo not given)	-0.2% (inactive)
CC(=O)Nc1ccc(S(=O)(=O)NN2C(=O)c3ccccc3C2=O)cc1	2.6% (inactive)
COc1cc(/C=N/NC(=O)c2cccc([N+](=O)[O-])c2)cc(I)c1O	-0.4% (inactive)
O=C(NN=C1CCN(Cc2ccccc2)CC1)c1sc2ccccc2c1Cl	0.3% (inactive)
O=C(O)c1cccc(N2C(=O)CCC2=O)c1	-5.5% (inactive)
COc1ccc2noc3c2c1C(=O)c1ccccc1-3	102% (active) and -3.3% (inactive)
COc1ccc(NC(=O)C(=O)NCc2ccco2)cc1Cl	-2.8% (inactive)
